Experimental findings from ChEMBL document CHEMBL4296182, “CO-ADD screening of NIH NCI Diversity Set V” are described below.

Molecules are shown by their SMILES. For part of these data: Measured potencies and affinities stand elsewhere.

One experiment relates to Staphylococcus aureus. Briefly: Antibacterial activity against Staphylococcus aureus MRSA ATCC 43300 (CO-ADD:GP_020); MIC in CAMBH media using NBS plates, by Resazurin F(560/590). The conditions noted are these: Concentration 20 uM, ASSAY_TEST Inhibition of Bacterial Growth, detection method Resazurin, Fluorescence (ex560/em590), MEDIA CAMHB, plate type 384well, CORNING #3640, time 18 hr. The format is functional. For orientation: Alamar Blue is a resazurin reagent that responds to reducing activity.

The next experiment relates to Acinetobacter baumannii. The experiment is described as follows: Antibacterial activity against Acinetobacter baumannii ATCC 19606 (CO-ADD:GN_034); MIC in CAMBH media using NBS plates, by Resazurin F(560/590). The experiment is classed as functional. The conditions noted are these: Concentration 20 uM, ASSAY_TEST Inhibition of Bacterial Growth, detection method Resazurin, Fluorescence (ex560/em590), MEDIA CAMHB, plate type 384well, CORNING #3640, time 18 hr.

The next experiment deals with Escherichia coli. Briefly: Antibacterial activity against Escherichia coli ATCC 25922 (CO-ADD:GN_001); MIC in CAMBH media using NBS plates, by Resazurin F(560/590). The experiment is classed as functional. Particulars: Concentration 20 uM, ASSAY_TEST Inhibition of Bacterial Growth, detection method Resazurin, Fluorescence (ex560/em590), MEDIA CAMHB, plate type 384well, CORNING #3640, time 18 hr.

Another experiment relates to Klebsiella pneumoniae. Particulars: Concentration 20 uM; ASSAY_TEST Inhibition of Bacterial Growth; detection method Absorption (OD600); MEDIA CAMHB; plate type 384well; NBS; CORNING #3640; time 18 hr.
A further experiment has as its system Candida albicans. Particulars: 20 µM.
The test system of another experiment is Cryptococcus neoformans. The conditions noted are these: Concentration 20 uM; ASSAY_TEST Inhibition of Fungal Growth; detection method Resazurin; Absorption (OD600-OD570); plate type 384well; NBS; CORNING #3640.

Consider `Cc1ncc([N+](=O)[O-])n1CCOC(N)=O` [BAMNIDAZOLE], for which the Inhibition (usually the change of the read-out against control, counted positive when it falls) in the experiment with Staphylococcus aureus was 2.14%; in the experiment with Acinetobacter baumannii, -5.43%; in the experiment on Escherichia coli, 15.41%; in the experiment with Klebsiella pneumoniae, 2.21%; in the experiment with Candida albicans it was 2.39%; with Cryptococcus neoformans, 7.78%.

Turning to `O=C(Oc1ccccc1)N(c1ccccc1)c1ccccc1`, the Inhibition is 13.05% with Staphylococcus aureus; 1.09% with Acinetobacter baumannii; 9.21% in the experiment with Escherichia coli; 3.21% in the experiment with Klebsiella pneumoniae; 5.51% in the experiment with Candida albicans; -11.03% in the experiment on Cryptococcus neoformans.

Consider `CC(C)(C)c1cc(C=C(C#N)C#N)cc(C(C)(C)C)c1O` [TYRPHOSTIN A9], for which the Inhibition in the experiment on Staphylococcus aureus was -5.13%; in the experiment with Acinetobacter baumannii it was -9.85%; in the experiment with Escherichia coli, 13.03%; in the experiment on Klebsiella pneumoniae, 23.47%; in the experiment with Candida albicans, 14.2%; in the experiment with Cryptococcus neoformans, 6.62%.

With `CC(=O)Nc1cc([As](=O)(O)O)ccc1O` [ACETARSONE], the Inhibition is 12.71% with Staphylococcus aureus; 13.01% in the experiment with Acinetobacter baumannii; 0.28% in the experiment on Escherichia coli; 16.86% in the experiment with Klebsiella pneumoniae; 1.06% in the experiment with Candida albicans; -8.45% in the experiment on Cryptococcus neoformans.

With `O=C1N[C@H]2[C@H](O)[C@H](O)[C@@H](O)[C@H](O)[C@@H]2c2cc3c(c(O)c21)OCO3` [PANCRATISTATIN], the Inhibition was 12.72% in the experiment on Staphylococcus aureus; 6.17% in the experiment with Acinetobacter baumannii; 0.6% with Escherichia coli; 1.56% in the experiment with Klebsiella pneumoniae; 0.06% in the experiment with Candida albicans; -14.69% in the experiment on Cryptococcus neoformans.

As to `O=P(OC1=CCCCC1)(c1ccccc1)c1ccccc1`, the Inhibition with Staphylococcus aureus is 2.77%; in the experiment on Acinetobacter baumannii, -7.09%; in the experiment on Escherichia coli, 6.17%; in the experiment with Klebsiella pneumoniae it was 9.43%; in the experiment with Candida albicans it was 4.11%; with Cryptococcus neoformans, -2.72%.

As to `CN1CCC(c2c[nH]c3ccccc23)C1` (stereo not drawn), the Inhibition in the experiment on Staphylococcus aureus was 10.13%; in the experiment on Acinetobacter baumannii, 1.97%; with Escherichia coli, -8.69%; with Klebsiella pneumoniae it was 8.23%; in the experiment on Candida albicans, 0.53%; in the experiment with Cryptococcus neoformans, 10.07%.

Turning to `CN1CCCC1c1ccc(O)nc1` (stereo not drawn), the Inhibition in the experiment with Staphylococcus aureus was 23.44%; with Acinetobacter baumannii, -7.12%; in the experiment with Escherichia coli, 16.87%; in the experiment on Klebsiella pneumoniae, 15.46%; in the experiment on Candida albicans it was -1.49%; in the experiment with Cryptococcus neoformans it was -7.69%.

In the case of `O=C(OC1CCCCC1)c1ccccc1C(=O)OC1CCCCC1`, the Inhibition with Staphylococcus aureus is -2.45%; in the experiment with Acinetobacter baumannii, -19.72%; in the experiment on Escherichia coli, -0.16%; in the experiment on Klebsiella pneumoniae, 3.51%; with Candida albicans, 7.38%; in the experiment on Cryptococcus neoformans, -2.99%.

`COc1cc2c(cc1O)CC1c3c(cc(O)c(OC)c3-2)CCN1C` (stereo not drawn): the Inhibition in the experiment on Staphylococcus aureus was 8.78%; in the experiment with Acinetobacter baumannii it was -19.02%; with Escherichia coli it was 10.6%; in the experiment with Klebsiella pneumoniae, 7.6%; with Candida albicans, -2.23%; in the experiment with Cryptococcus neoformans, -8.59%.

With `CC(C)CC(NC=O)C(=O)O.COc1cc2c(cc1OC)C13CCN4CC5=CCOC6CC(=O)N2C1C6C5CC43` (stereo not drawn), the Inhibition in the experiment with Staphylococcus aureus was 7.19%; in the experiment with Acinetobacter baumannii it was -2.08%; in the experiment with Escherichia coli, 1.33%; in the experiment on Klebsiella pneumoniae it was 12.71%; with Candida albicans, -1.26%; in the experiment with Cryptococcus neoformans it was -3.45%.

Take `Cc1ccccc1-n1c(/C=C\c2ccccn2)nc2ccccc2c1=O`: the Inhibition was -4.95% in the experiment on Staphylococcus aureus; -2.79% with Acinetobacter baumannii; 7.76% in the experiment on Escherichia coli; 14.95% with Klebsiella pneumoniae; 5.08% in the experiment with Candida albicans; -6.01% in the experiment on Cryptococcus neoformans.

Turning to `O=C1N(c2nncs2)CCN1[N+](=O)[O-]`, the Inhibition with Staphylococcus aureus is 11.64%; in the experiment with Acinetobacter baumannii it was 7.25%; in the experiment on Escherichia coli, 7.74%; in the experiment on Klebsiella pneumoniae, 10.14%; in the experiment with Candida albicans, 2.04%; with Cryptococcus neoformans, -14.15%.

For the compound `C[C@H]1[C@H](C)N1CC(O)Cn1ccnc1[N+](=O)[O-]` (stereo partly drawn), the Inhibition in the experiment with Staphylococcus aureus is 3.93%; with Acinetobacter baumannii, 7.84%; with Escherichia coli it was -2.75%; in the experiment on Klebsiella pneumoniae, 19.25%; with Candida albicans it was 3.06%; in the experiment with Cryptococcus neoformans, -3.91%.

Turning to `CCN1CC2C3CCC(C)(O3)C2C1` (stereo not drawn), the Inhibition in the experiment with Staphylococcus aureus was 2.81%; with Acinetobacter baumannii it was -6.99%; with Escherichia coli, 12.74%; in the experiment with Klebsiella pneumoniae, 12.11%; with Candida albicans, 0.39%; in the experiment with Cryptococcus neoformans it was -3.82%.

`O=C(NCCCN1CC1)Nc1cccc2ccccc12`: the Inhibition in the experiment with Staphylococcus aureus was -3.04%; with Acinetobacter baumannii, 12.11%; with Escherichia coli, -2.13%; with Klebsiella pneumoniae, 20.16%; in the experiment on Candida albicans, 1.47%; in the experiment on Cryptococcus neoformans, 1.2%.

With `CSc1nc(=O)c(/N=N/c2ccc([As](=O)(O)O)cc2)c(N)[nH]1`, the Inhibition in the experiment on Staphylococcus aureus was -2.85%; in the experiment on Acinetobacter baumannii, 10.89%; in the experiment on Escherichia coli, 7.88%; in the experiment with Klebsiella pneumoniae it was 8.89%; with Candida albicans, -0.24%; in the experiment on Cryptococcus neoformans it was -16.43%.

Take `NC=C1C(=O)N(c2ccccc2)C(=O)N(c2ccccc2)C1=O`: the Inhibition in the experiment with Staphylococcus aureus is -9.39%; with Acinetobacter baumannii, 5.08%; in the experiment on Escherichia coli it was 6.01%; in the experiment on Klebsiella pneumoniae, 10.61%; in the experiment with Candida albicans, 0.46%; with Cryptococcus neoformans it was -6.24%.

Consider `CC(=O)OC1CCC2(C)C(CCC3C2CC(=O)C2(C)C3CC(N3CC3)C2C(C)=O)C1` (stereo not drawn), for which the Inhibition was -6.66% in the experiment with Staphylococcus aureus; -5.39% in the experiment on Acinetobacter baumannii; 9.74% with Escherichia coli; 4.84% in the experiment on Klebsiella pneumoniae; -0.96% with Candida albicans; -1.15% in the experiment with Cryptococcus neoformans.

For `O=c1cccc2n1C[C@H]1CNC[C@H]2C1`, the Inhibition was 0.43% in the experiment with Staphylococcus aureus; -9.28% in the experiment with Acinetobacter baumannii; 4.51% with Escherichia coli; 2.72% with Klebsiella pneumoniae; 0.25% in the experiment on Candida albicans; -10.24% in the experiment on Cryptococcus neoformans.

Consider `C/C=C(/C)C(=O)O[C@H]1CCN2CC=C(COC(=O)[C@@](O)([C@H](C)OC)C(C)(C)O)[C@H]12`, for which the Inhibition is 10.77% in the experiment on Staphylococcus aureus; -8.86% with Acinetobacter baumannii; 10.49% in the experiment on Escherichia coli; 12.46% in the experiment on Klebsiella pneumoniae; -1.68% in the experiment with Candida albicans; -5.72% in the experiment with Cryptococcus neoformans.

As for `COC(=O)c1nc(-c2ccc3c(n2)C(=O)C(N)=C(OC)C3=O)c(N)c(-c2ccc(OC)c(OC)c2O)c1C`, the Inhibition is -0.84% with Staphylococcus aureus; -9.1% with Acinetobacter baumannii; 8.8% in the experiment on Escherichia coli; 8.38% in the experiment with Klebsiella pneumoniae; -0.15% with Candida albicans; 0.31% with Cryptococcus neoformans.

In the case of `O=c1cccc2n1C[C@H]1C[C@@H]2CN2CCCC[C@@H]12`, the Inhibition is 6.92% with Staphylococcus aureus; -12.51% in the experiment with Acinetobacter baumannii; 5.34% with Escherichia coli; 8.7% with Klebsiella pneumoniae; -0.36% with Candida albicans; -3.93% in the experiment with Cryptococcus neoformans.
